About 3,000 (1%) of roughly 290,000 compounds were called active. Cut-off read from the data, not from the text of the source: active = inhibition mostly above about 36% (no sharp cut-off); inactive = mostly below about 34%. Only a selection was taken, and actives are over-represented in it overall.
Experiment: inhibition of NOD1-driven NF-kB reporter – cell-based, luminescence, uHTS, primary screen (AID 1578);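 note: HEK-293T reporter cells stimulated with the NOD1 agonist gamma-tri-DAP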
Settings: NOD1-driven NF-kB luciferase reporter cells, at 4 µM, stronger effect = higher value

inhibition, inactive:
COc1ccccc1NS(=O)(=O)c1cc(NC(=O)c2cc(=O)[nH]c3ccccc23)ccc1N1CCOCC1 0.5%
Cc1ccc(OCC(O)CNC2CCCC2)c(C)c1 (configuration not stated) 0%
CCC(NC(=O)c1cc(COc2ccc(OC)cc2Cl)on1)c1ccncc1 (configuration not stated) -10.3%
Cc1ccc(NC(=O)CC2SC(=NC3CCCCC3)NC2=O)cc1 (configuration not stated) -23.2%
COCCNC(=O)/C(C#N)=C/c1ccc(O)c([N+](=O)[O-])c1 -50.1%
CC(=O)c1c(C)n(-c2cccc(Cl)c2)c2ccc(O)cc12 -4.6%
Cc1cc(C)c2cc(CN(CCO)Cc3nnnn3Cc3ccccc3)c(=O)[nH]c2c1 -12.5%
Cc1cccc(NC(=O)Nc2cccc(C#N)c2)n1 -17.2%
CC(=O)N1CCc2cc(S(=O)(=O)Nc3ccc(C)cc3)ccc21 0%
N#CC(c1nc2ccccc2nc1OCCO)S(=O)(=O)c1ccccc1 (configuration not stated) -3.6%
Cc1nc(-c2ccc(C(=O)Nc3cccc(F)c3)cc2)cs1 26.3%
CNC(=O)Cc1csc2ccc(Cl)cc12 -7.2%
CCC(=O)/C=C1/Sc2ccc(OC)cc2N1CC 22.6%
CN(Cc1ccon1)Cc1cn(C)nc1-c1ccc2c(c1)OCCO2 -26.3%
COc1ccc2c(/C=N/NS(=O)(=O)c3ccc(C)cc3)c[nH]c2c1 -6.6%
CCOC(=O)c1c(C)[nH]c(C(=O)COC(=O)c2ccccn2)c1C 1%
Cc1nc2c(c(=O)n1Cc1ccccc1Cl)c1nc3ccccc3nc1n2Cc1ccco1 17.8%
Cn1c(=O)c2c(nc(N/N=C/c3ccc(OC(=O)c4ccco4)cc3)n2Cc2ccccc2)n(C)c1=O 26.6%
C/C(=N\N=C(/N)SC1CC(=O)N(c2ccc(Cl)cc2)C1=O)c1cccs1 (configuration not stated) -4.8%
Cc1ccccc1CC(=O)NC1CCCc2ccccc21 (configuration not stated) 58.1%
O=C1CC(c2ccc(F)cc2)C2=C(CCCC2=O)N1 (configuration not stated) -5.5%
Cc1c(O)c2cccnc2[nH]c1=O -21.9%
CS(=O)(=O)N(CC(=O)NCC1CCCO1)c1cc(Cl)ccc1Cl (configuration not stated) 2.4%
COc1ccc(/C=C2\N=C(SC)N(C)C2=O)cc1 3.7%
c1ccc(-c2noc(-c3ccc4c(c3)OCO4)n2)cc1 -47.3%
Cc1ccc(C(NC(=O)NCCCN2CCOCC2)=C(Cl)Cl)cc1F 34.4%
O=S(=O)(Nc1cc(Sc2cccc3cccnc23)c(O)c2ccccc12)c1ccc(F)cc1 -23.7%
COc1ccc(CCNC(=O)CNC(=O)c2nn(-c3ccc(OC)c(OC)c3)c(=O)c3ccccc23)cc1OC -4.9%
COc1ccc(-c2nc(C#N)c(N3CCN(c4cccc(Cl)c4)CC3)o2)cc1OC 5.2%
O=[N+]([O-])c1ccc(S(=O)(=O)c2ccccc2)nc1 29%
CCCC1S/C(=N/N=C/c2ccc(OC)cc2)N(Cc2ccc(OC)cc2)C1=O (configuration not stated) 12.9%
O=C(Cc1ccc(Cl)cc1)Nc1ccccc1Sc1ccccc1 -16.9%
CCN(CC)C(=O)c1ccc(-c2nnc(Nc3ccc(C(=O)N(C)C)cc3)c3ccccc23)cc1 37.7%
COc1cccc(OCc2cc(C(=O)N(C)C3CC(C)(C)NC(C)(C)C3)no2)c1 -22.6%
Cc1cccc(C)c1Nc1nnc(SCC(=O)Nc2cc(S(=O)(=O)N3CCCCC3)ccc2Cl)s1 44.5%
COc1cc(C(=O)NCc2ccc(-c3nc4ccccc4s3)cc2)cc(OC)c1OC -45%
COc1cccc(CN2CCCC(C(=O)c3ccc4c(c3)OCO4)C2)c1O (configuration not stated) -27.5%
Cc1nc2ccccc2cc1C(=O)Nc1ccccc1Cl -21.8%
CC(NC(=O)CN1CCCC1)C12CC3CC(CC(C3)C1)C2 (configuration not stated) 1.9%
Cc1ccsc1C=Nc1ccc(O)cc1 27.4%
Brc1cccc(-c2nc3cccnc3nc2-c2cccc(Br)c2)c1 23.6%
O=C(CCN1C(=O)c2ccccc2C1=O)OCN1C(=O)c2ccccc2C1=O 11.2%
COc1ccc(NC(=O)CCNS(=O)(=O)c2cccc3nsnc23)cc1 -14.3%
CC1(C)Cc2c(sc3c2c(=N)n(Cc2ccco2)c(=O)n3CC(=O)Nc2ccc(Cl)cc2)CO1 1%
CCCCNC1=CC(=O)C(=O)c2ccccc21 -7.1%
CCCOC(=O)c1[nH]c2c(c1C)C(=O)CC(c1ccc(OC)c(OC)c1)C2 (configuration not stated) -5.9%
COc1ccc(-n2c(C)cc(/C=C3/SC(=S)N(C)C3=O)c2C)cc1 -25.3%
CC1(C)CC(=O)c2c(O)cc(O)cc2O1 -18.9%
COCCNC(=O)CCCC(=O)NCCOC -16.8%
CCc1nc(SCC(=O)N2CCCc3ccccc32)c2oc3ccccc3c2n1 0.5%
Cc1ccccc1N1C(=O)CC(c2c[nH]c3ccccc23)C1=O (configuration not stated) -3.6%
CCCNC(=O)c1ccc(-c2nc3ccccc3s2)s1 -50.1%

inhibition, active:
CCOC(=O)CC1C(=O)NCCN1c1nc2c(C)cccn2c(=O)c1/C=C1\SC(=S)N(C(C)CC)C1=O (configuration not stated) 35.4%
CC1=NN(c2cccc(C(=O)O)c2)C(=O)/C1=C\C=C/c1ccccc1 58.9%
Cc1onc(-c2c(Cl)cccc2Cl)c1C(=O)N/N=C(\N)COc1ccc(Cl)cc1 71.9%
CC(C)Nc1ncnc2ccc(Br)cc12 87.6%
Cc1nn(Cc2c(Cl)cccc2Cl)c(C)c1NC(=O)/C=C/c1cnn(C)c1C 99%
O=C(Nc1ccc(Cl)cc1)Nc1cccc(C(=O)O)c1 67.9%
COc1ccc2nc(N/C(N)=N/C(=S)Nc3cccc(C)c3)nc(C)c2c1 51.4%
CCC(=O)Nc1nc2ccccc2n1Cc1ccc(Cl)cc1 101%
CC(C(=O)NC1CCCC1)N(C(=O)Cn1nnc(-c2ccc(F)cc2)n1)c1ccccc1F (configuration not stated) 82.7%
CC(=O)N1N=C2/C(=C/c3ccccc3)CCCC2C1c1ccccc1 (configuration not stated) 79.9%
